Measured values taken from PubChem BioAssay.
Results filed as inconclusive are left out. The source made the active and inactive calls.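 Rule for the calls, unless noted: active = viability at or below 27.92% in each of two runs, the all-compound median minus 4 SD; inconclusive = no clear call, values can overlap the other calls; inactive = the rest.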

What was measured:
[1] = reducers of endogenous Her2 protein level, primary screen, SKBR3 breast tumor cells, AlphaScreen, ATP viability (AID 461;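 active = Her2 level under about 52% in both replicate screens, with viability over 70% of control, limit read from the data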;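 for Her2 level: lower value means less Her2 protein in the cells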;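 for viability: percent of carrier control wells set as 100% viability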); conditions: 18-24 h, measured here: SKBR3 viability, ATP luminescence, at 10 µM
[2] = molecular target: Receptor tyrosine-protein kinase erbB-2 (Homo sapiens) (UniProt P04626); assay: as above; conditions: 18-24 h, at 10 µM, stronger effect = lower value
[3] = SK-BR-3 cell growth inhibitors, pilot screen, 24 h, human (AID 572;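 active = viability at or below 10% of carrier control in both of two separate runs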;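 note: compound exposure lasted between 18 and 24 h rather than exactly 24 h; 100% = carrier-treated control wells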); conditions: SK-BR-3 viability, CellTiter-Glo luminescence, at 10 µM, stronger effect = lower value
[4] = HUVEC growth inhibition – cell-based, human, primary screen (AID 575;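 active = viability at or below 30% in both replicate assays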;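 note: 100% = median of untreated cell wells with 0.1% DMSO on each plate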); conditions: HUVEC proliferation, CellTiter-Glo luminescence, 72 h; at 10 µM; stronger effect = lower value
[5] = growth inhibitors of H69AR lung tumor, primary screen, human, duplicate replicates (AID 580;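 active = viability at or under a set limit in both replicates, limit being median viability minus 3 SD, cut at about 48% in these data, passing the limit was not always enough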;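 note: 100% = mean luminescence of untreated wells and 0% = no signal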); conditions: H69AR lung tumor cells viability, ATP luminescence, 72 h; at 10 µM; stronger effect = lower value
[6] = reversal of MRP1-mediated doxorubicin resistance, pilot screen, H69AR cells, doxorubicin co-treatment (AID 601;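 active = viability loss from added drug above about 55%, and viability with drug at most 40%, in both replicates, limit read from the data, passing the limit was not always enough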); conditions: CellTiter-Glo, 72 h, at 10 µM; for differential viability (reversal): stronger effect = higher value
[7] = 384-well plate pilot, post-Golgi transport modulator project, inhibition of yeast transport mutant growth (AID 636; in the data active = inhibition above about 31%); conditions: absorbance 615 nm, about 18 h, stronger effect = higher value
[8] = growth suppression of yeast trafficking mutant, preliminary HTS, modulators of trafficking downstream of Golgi apparatus project, 1536-format plate, OD 615 nm (AID 637; in the data active = inhibition above about 30%); conditions: yeast transport mutant growth, absorbance 615 nm, 18 h; stronger effect = higher value
[9] = OD615 S. cerevisiae growth inhibition, permissive medium, pilot counter-assay, permissive growth control for S. cerevisiae lifespan shortening project (AID 705;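 active = growth inhibition above 25% in both replicates, a cutoff set 3 SD above the mean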); conditions: OD615, 24 h, at 10 µM, stronger effect = higher value
[10] = Restrictive medium S. cerevisiae growth inhibition, OD615, pilot screen of yeast lifespan reduction project, restrictive growth control (AID 706;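 active = growth inhibition above a set limit, 3 SD over mean compound inhibition, in both replicates, cut at about 43% in these data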;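 note: modified DeaD lifespan yeast strain shifted to restrictive glucose medium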); conditions: OD615, 48 h, at 10 µM, stronger effect = higher value
[11] = viability gain of MRP-1-high H69AR cells under doxorubicin, pilot screen, MRP-1 activator project, CellTiter-Glo, duplicate (AID 807;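 active = viability increase at or above a cutoff of the median across tested compounds plus 3 SD, cut at about 8.5% in these data, passing the limit was not always enough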;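 note: compound pretreatment 18-22 h then 72 h combined with doxorubicin; 0% = doxorubicin alone and 100% = vehicle without doxorubicin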); conditions: H69AR viability with doxorubicin, CellTiter-Glo luminescence; at 10 µM; stronger effect = higher value
[12] = growth suppression of beta-catenin knockout HCT116, pilot screen, human colon tumor cells (AID 823;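 active = cell viability at or below a set limit in both duplicate runs, the limit being the all-compound median minus 4 SD, cut at about 23% in these data, passing the limit was not always enough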;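 note: 0% = wells killed by 20 µM Hyamine and 100% = untreated DMSO cell wells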); conditions: CellTiter-Glo, 60 h, at 10 µM, stronger effect = lower value
[13] = growth suppression of PTEN-deleted HCT116, pilot screen, cell-based, HCT116 clonal line, CellTiter-Glo (AID 824); conditions: 60 h, at 10 µM, stronger effect = lower value;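 note: 0% = 20 µM Hyamine control and 100% = vehicle cell control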
[14] = inhibitors of the yeast RAM network, pilot screen, dse1pr::URA3 reporter, 5-FOA selection (AID 869;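 active = inhibition over a set limit, the all-compound mean plus 3 SD, in both replicate runs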;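 note: 0% = DMSO wells with no growth and 100% = 10 µM 1-NA-PP1 with full growth; RAM network block rescues cells from 5-FOA so hits raise OD615 growth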); conditions: S. cerevisiae dse1pr::URA3 5-FOA growth, OD615, 2 d; at 10 µM; stronger effect = higher value; strain carries analog-sensitive mutant Cbk1 kinase
[15] = RAM signaling pathway blockade in yeast – S. cerevisiae, Pdr1DBD-CYC8 efflux-inhibited sensitized strain, primary screen (AID 1298;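 active = RAM network inhibition above 8.4% in each of two replicates, 3 SD over the compound average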;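 note: 0% = DMSO untreated cells without growth and 100% = 10 µM 1-NA-PP1 full growth; higher means more yeast growth rescued from 5-FOA killing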); conditions: S. cerevisiae cbk1-as DSE1-URA3 strain, 5-FOA growth OD615, 2 d; at 50 µM; stronger effect = higher value
[16] = H69AR cells + 2 uM doxorubicin, measured here: viability with 2 uM doxorubicin, stronger effect = lower value
[17] = H69AR cells, compound alone cytotoxicity

Chain of Receptor tyrosine-protein kinase erbB-2 (Homo sapiens) (P04626 whole entry, looked up): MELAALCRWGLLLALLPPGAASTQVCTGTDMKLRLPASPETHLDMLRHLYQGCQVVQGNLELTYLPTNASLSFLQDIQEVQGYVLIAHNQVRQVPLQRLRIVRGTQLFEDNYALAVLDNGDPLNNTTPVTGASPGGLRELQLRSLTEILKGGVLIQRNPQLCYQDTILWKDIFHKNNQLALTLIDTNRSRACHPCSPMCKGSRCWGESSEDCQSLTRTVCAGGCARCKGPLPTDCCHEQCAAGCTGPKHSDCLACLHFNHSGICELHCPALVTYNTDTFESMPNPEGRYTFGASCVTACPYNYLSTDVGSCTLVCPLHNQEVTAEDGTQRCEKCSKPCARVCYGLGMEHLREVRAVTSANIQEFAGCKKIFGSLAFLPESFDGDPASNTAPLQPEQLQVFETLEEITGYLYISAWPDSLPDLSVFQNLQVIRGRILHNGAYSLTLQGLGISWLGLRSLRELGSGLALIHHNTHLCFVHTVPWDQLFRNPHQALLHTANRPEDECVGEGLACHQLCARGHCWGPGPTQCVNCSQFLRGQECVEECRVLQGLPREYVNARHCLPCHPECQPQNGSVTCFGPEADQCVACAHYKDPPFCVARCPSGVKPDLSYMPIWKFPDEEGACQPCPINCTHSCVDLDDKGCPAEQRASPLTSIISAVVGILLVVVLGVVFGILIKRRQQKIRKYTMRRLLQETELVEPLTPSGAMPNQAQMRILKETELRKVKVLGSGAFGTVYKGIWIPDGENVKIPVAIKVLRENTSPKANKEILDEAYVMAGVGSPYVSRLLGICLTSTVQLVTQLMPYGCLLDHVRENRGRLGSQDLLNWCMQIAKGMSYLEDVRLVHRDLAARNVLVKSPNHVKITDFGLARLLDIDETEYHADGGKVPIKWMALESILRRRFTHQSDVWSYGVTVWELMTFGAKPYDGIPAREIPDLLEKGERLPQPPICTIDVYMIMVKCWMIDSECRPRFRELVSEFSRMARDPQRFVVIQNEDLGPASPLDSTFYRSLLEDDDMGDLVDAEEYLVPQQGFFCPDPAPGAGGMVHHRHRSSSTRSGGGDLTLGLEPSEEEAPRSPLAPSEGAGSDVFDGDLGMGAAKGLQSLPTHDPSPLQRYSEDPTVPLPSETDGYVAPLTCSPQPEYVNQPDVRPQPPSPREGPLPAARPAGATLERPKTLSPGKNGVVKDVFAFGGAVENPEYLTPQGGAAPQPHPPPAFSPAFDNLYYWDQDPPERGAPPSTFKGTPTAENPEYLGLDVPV

SMILES | viability [1] [%] | Her2 level [2] | viability [3] | viability [4] | viability [5] | differential viability (reversal) ([6]; H69AR cells + 2 uM doxorubicin) | viability [6, 16] [%] | viability [6, 17] [%] | inhibition [7] | inhibition [8] | growth inhibition [9] | growth inhibition [10] | viability increase [11] | viability [12] | viability [13] | inhibition [14] | RAM network inhibition [15]
O=C(CSc1ncnc2nc[nH]c12)c1ccc(Cl)cc1 | 76 | 98% (inactive) | 76% (inactive) | 63% (inactive) | 91.1% (inactive) | -8.57% (inactive) | 99.7 | 91.1 | -3.47% (inactive) | 2.13% (inactive) | 1.02% (inactive) | 11.4% (inactive) | -1.43% (inactive) | 39.8% (inactive) | 37.7% (inactive) | 1.29% (inactive) | 5.06% (inactive)
COCCCNC(=O)c1ccc(CS(=O)(=O)c2ccc(OC)cc2)o1 | 104 | 105% (inactive) | 104% (inactive) | 95.4% (inactive) | 91.6% (inactive) | 4.5% (inactive) | 87.1 | 91.6 | -4% (inactive) | 2.62% (inactive) | -12% (inactive) | -24.6% (inactive) | -1.48% (inactive) | 98.6% (inactive) | 91% (inactive) | 0.405% (inactive) | 1.46% (inactive)
O=C(NCc1ccc(F)cc1)c1cc2ccccn2n1 | 84 | 98.5% (inactive) | 84% (inactive) | 99% (inactive) | 98.2% (inactive) | 17.5% (inactive) | 80.6 | 98.2 | -2.95% (inactive) | 4.5% (inactive) | 1.54% (inactive) | 3.24% (inactive) | -0.54% (inactive) | 99% (inactive) | 89.8% (inactive) | 0.47% (inactive) | 1.1% (inactive)
CCCCc1ccc(NC(=O)C2CCCO2)cc1 (stereo not given) | 92 | 122% (inactive) | 92% (inactive) | 93.5% (inactive) | 103% (inactive) | 20.8% (inactive) | 82.2 | 103 | -4.87% (inactive) | -5.33% (inactive) | 2.46% (inactive) | 2.07% (inactive) | 2.53% (inactive) | 100% (inactive) | 94.5% (inactive) | 1.05% (inactive) | 3.17% (inactive)
COc1ccc(OC)c(C2=NOC(C(=O)Nc3c(C)n(C)n(-c4ccccc4)c3=O)C2)c1 (stereo not given) | 88.5 | 96% (inactive) | 88.5% (inactive) | 84.6% (inactive) | 95.3% (inactive) | 8.86% (inactive) | 86.5 | 95.3 | -2.93% (inactive) | -7.54% (inactive) | -11.8% (inactive) | -24% (inactive) | -0.56% (inactive) | 99.4% (inactive) | 107% (inactive) | 0.74% (inactive) | 3.94% (inactive)
COc1ccc(C2CC(=O)C(C=NCCCN3CCOCC3)=C(O)C2)cc1 (stereo not given) | 84.5 | 82.5% (inactive) | 84.5% (inactive) | 102% (inactive) | 99.3% (inactive) | 12.8% (inactive) | 86.5 | 99.3 | -1.15% (inactive) | -1.33% (inactive) | -0.615% (inactive) | 1.58% (inactive) | 0.71% (inactive) | 103% (inactive) | 101% (inactive) | 2.07% (inactive) | 3.01% (inactive)
CCCCn1c(CNC(=O)CCC)nc2ccccc21 | 116 | 102% (inactive) | 116% (inactive) | 87.8% (inactive) | 91.8% (inactive) | 3.83% (inactive) | 87.9 | 91.8 | -5.2% (inactive) | -4.67% (inactive) | -9.17% (inactive) | -13.8% (inactive) | -2.97% (inactive) | 104% (inactive) | 100% (inactive) | -0.485% (inactive) | 1.51% (inactive)
CC1Cc2nc(SCC(N)=O)n(Cc3ccccc3)c(=O)c2S1 (stereo not given) | 88.5 | 100% (inactive) | 88.5% (inactive) | 93.7% (inactive) | 88.3% (inactive) | 8.68% (inactive) | 79.6 | 88.3 | -3.6% (inactive) | -4.67% (inactive) | -18.9% (inactive) | -26.3% (inactive) | -1.84% (inactive) | 95.3% (inactive) | 90.9% (inactive) | 1.32% (inactive) | 1.84% (inactive)
CCc1nn(CC(=O)NCCCN2CCc3ccccc3C2)c(=O)c2cc3sccc3n12 | 86 | 86.5% (inactive) | 86% (inactive) | 89.1% (inactive) | 77.5% (inactive) | -3.23% (inactive) | 80.8 | 77.5 | -3.46% (inactive) | 1% (inactive) | -2.08% (inactive) | -10.3% (inactive) | -4.54% (inactive) | 78.9% (inactive) | 79.9% (inactive) | 0.58% (inactive) | 1.52% (inactive)
COC(=O)C1=C(C)NC(C)=C(C(=O)OC)C1C1CC=CCC1 (stereo not given) | 85 | 90.5% (inactive) | 85% (inactive) | 75.4% (inactive) | 100% (inactive) | 23.3% (inactive) | 77.1 | 100 | -0.91% (inactive) | 6.89% (inactive) | -3.42% (inactive) | -21.7% (inactive) | -4.18% (inactive) | 90.4% (inactive) | 87.1% (inactive) | 2.73% (inactive) | 8.09% (inactive)
COc1cccc(-c2nnc(NC(C)=O)o2)c1 | 93.5 | 99.5% (inactive) | 93.5% (inactive) | 103% (inactive) | 98.8% (inactive) | 7.19% (inactive) | 91.6 | 98.8 | -5.47% (inactive) | -4.33% (inactive) | -0.545% (inactive) | 1.75% (inactive) | -1% (inactive) | 101% (inactive) | 105% (inactive) | 1.76% (inactive) | 1.45% (inactive)
COc1cc2c(cc1OC)C(C)N(C(=O)Cn1ncc3c1-c1ccccc1OC3)CC2 (stereo not given) | 90.5 | 104% (inactive) | 90.5% (inactive) | 111% (inactive) | 87.2% (inactive) | 0.365% (inactive) | 86.9 | 87.2 | -2.31% (inactive) | 2.33% (inactive) | -9.09% (inactive) | -8.14% (inactive) | -2.56% (inactive) | 89.5% (inactive) | 89.8% (inactive) | 0.41% (inactive) | 1.88% (inactive)
COC(=O)C1=C(N)OC2=C(C(=O)CCC2)C1c1cccs1 (stereo not given) | 110 | 85% (inactive) | 110% (inactive) | 93.7% (inactive) | 101% (inactive) | 17.8% (inactive) | 83.2 | 101 | -4.19% (inactive) | 4.1% (inactive) | -2.24% (inactive) | -6.3% (inactive) | -2.89% (inactive) | 94.9% (inactive) | 92.9% (inactive) | 2.75% (inactive) | 4.64% (inactive)
CCOn1c(=O)c(=O)n(OCc2ccccc2)c2ccccc21 | 86.5 | 88% (inactive) | 86.5% (inactive) | 78.5% (inactive) | 83.6% (inactive) | 9.08% (inactive) | 74.5 | 83.6 | -2.05% (inactive) | -6.33% (inactive) | -14% (inactive) | -6.63% (inactive) | -3.35% (inactive) | 95.8% (inactive) | 92% (inactive) | 2.35% (inactive) | 3.12% (inactive)
O=C(c1cc2ccccc2oc1=O)N1CCN(c2ccc(N3CCOCC3)nn2)CC1 | 98 | 118% (inactive) | 98% (inactive) | 88.5% (inactive) | 101% (inactive) | 7.39% (inactive) | 93.9 | 101 | -0.77% (inactive) | -2% (inactive) | 5.29% (inactive) | -7.26% (inactive) | -1.81% (inactive) | 101% (inactive) | 96.6% (inactive) | 0.885% (inactive) | -0.58% (inactive)
COc1ccc(NC(=O)CSc2nc3c(c(=O)n2-c2ccccc2OC)SCC3)cc1 | 102 | 110% (inactive) | 102% (inactive) | 87.4% (inactive) | 89.7% (inactive) | -5.71% (inactive) | 95.4 | 89.7 | -1.6% (inactive) | -5.5% (inactive) | 1.7% (inactive) | -1.84% (inactive) | -0.32% (inactive) | 99% (inactive) | 98.9% (inactive) | 2.67% (inactive) | 3.97% (inactive)
Cc1cc(C)nc(SCc2csc(N)n2)n1 | 89.5 | 85% (inactive) | 89.5% (inactive) | 89.6% (inactive) | 90.1% (inactive) | -4.05% (inactive) | 94.1 | 90.1 | -0.26% (inactive) | -2.67% (inactive) | 3.96% (inactive) | 14.9% (inactive) | 1.21% (inactive) | 105% (inactive) | 99.6% (inactive) | 0.605% (inactive) | 4.19% (inactive)
Cc1nc2sc(C(c3cccs3)N3CCOCC3)c(O)n2n1 (stereo not given) | 90 | 100% (inactive) | 90% (inactive) | 94.8% (inactive) | 88.6% (inactive) | -4.79% (inactive) | 93.4 | 88.6 | -7.73% (inactive) | -0.83% (inactive) | -7.23% (inactive) | -11.9% (inactive) | -0.31% (inactive) | 107% (inactive) | 94.2% (inactive) | 1.54% (inactive) | 1.99% (inactive)
CC(C)(C)NC(=O)CSc1nnc(-c2ccccn2)n1-c1ccccc1 | 98.5 | 126% (inactive) | 98.5% (inactive) | 105% (inactive) | 91.9% (inactive) | 0.06% (inactive) | 91.9 | 91.9 | -5.2% (inactive) | -3% (inactive) | -14% (inactive) | -6.57% (inactive) | -0.63% (inactive) | 100% (inactive) | 92.9% (inactive) | 0.43% (inactive) | 1.1% (inactive)
O=C(c1ccco1)N1CCN(C(=O)C2CC(c3ccc(F)cc3)=NO2)CC1 (stereo not given) | 88 | 112% (inactive) | 88% (inactive) | 94.1% (inactive) | 88.5% (inactive) | 0.74% (inactive) | 87.8 | 88.5 | -1.15% (inactive) | -4.17% (inactive) | -1.38% (inactive) | 22% (inactive) | -1.41% (inactive) | 106% (inactive) | 105% (inactive) | 0.47% (inactive) | 5.01% (inactive)
